# Hits are enriched below; roughly 11% of the tested compounds scored in any of these assays.
# BAZ2B inh = BAZ2B (human) inhibition; Potency, µM (highest dose often 114 µM), inactives show top-dose activity change, negative = inhibition, most hits filed as inhibitors; AID 504333; 360,000 tested, 4.4% active; AlphaScreen BAZ2B-H3K14Ac peptide displacement; Q9UIF8; further: on the % scale 0 is the no-effect control and ±100 the full control effect; nearly all actives have a fitted effect of over 60% in size
#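 Protein-peptide AlphaScreen: BAZ2B 50 nM, b-H3K14Ac 50 nM, 1x PBS pH 7.4 + 0.01% Tween-20. Preincubation 30 min RT; cpd 30 min RT (top 110 uM); beads 20 min RT, light-protected.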
# G9a block = blocks human histone lysine methyltransferase G9a; Q96KQ7; G9a H3K9 monomethylation, AlphaScreen, 2 h; Potency, µM (titrated, usually from 102 µM), for inactives: at the highest dose activity, negative = inhibition, most hits filed as inhibitors; 350,000 tested, 8.8% active; AID 504332; further: on the % scale 0 is the no-effect control and ±100 the full control effect; nearly all actives have a fitted effect of over 75% in size
#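 Enzyme 20 nM + cpd, 15 min RT; add b-H3K9 pep 500 nM / SAM 20 uM; 2 h RT; anti-H3K9me1 Ab 0.5 ug/mL + SA donor / anti-rabbit acceptor beads 20 ug/mL each, 10 min; AlphaScreen read.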
# VDR inhibitor = vitamin D3 receptor (human) inhibition; P11473; VDR-SRC2-3 peptide fluorescence polarization, 2 h; Potency, µM, inactives show max response, negative = inhibition, usual class: inhibitors; 400,000 tested, 0.93% active; AID 504847; further: on the % scale 0 is the no-effect control and ±100 the full control effect
#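 Signal is fluorescence polarization, reporting how far test compounds block the interaction of VDR with the SRC2-3 coregulator peptide after a 2 h room-temperature incubation.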
# JMJD2A Tudor = blocks the human JMJD2A Tudor domain; O75164; AlphaScreen JMJD2A-Tudor / H3K4me3 peptide binding; Potency, µM (titrated, usually from 114 µM), for the others: at the highest dose activity change, negative = inhibition, actives largely listed as inhibitors; 390,000 tested, 4.4% active; further: on the % scale 0 is the no-effect control and ±100 the full control effect; nearly all actives have a fitted effect of over 50% in size
# Target sequence (O75164 whole entry, looked up, the tested form may be a part): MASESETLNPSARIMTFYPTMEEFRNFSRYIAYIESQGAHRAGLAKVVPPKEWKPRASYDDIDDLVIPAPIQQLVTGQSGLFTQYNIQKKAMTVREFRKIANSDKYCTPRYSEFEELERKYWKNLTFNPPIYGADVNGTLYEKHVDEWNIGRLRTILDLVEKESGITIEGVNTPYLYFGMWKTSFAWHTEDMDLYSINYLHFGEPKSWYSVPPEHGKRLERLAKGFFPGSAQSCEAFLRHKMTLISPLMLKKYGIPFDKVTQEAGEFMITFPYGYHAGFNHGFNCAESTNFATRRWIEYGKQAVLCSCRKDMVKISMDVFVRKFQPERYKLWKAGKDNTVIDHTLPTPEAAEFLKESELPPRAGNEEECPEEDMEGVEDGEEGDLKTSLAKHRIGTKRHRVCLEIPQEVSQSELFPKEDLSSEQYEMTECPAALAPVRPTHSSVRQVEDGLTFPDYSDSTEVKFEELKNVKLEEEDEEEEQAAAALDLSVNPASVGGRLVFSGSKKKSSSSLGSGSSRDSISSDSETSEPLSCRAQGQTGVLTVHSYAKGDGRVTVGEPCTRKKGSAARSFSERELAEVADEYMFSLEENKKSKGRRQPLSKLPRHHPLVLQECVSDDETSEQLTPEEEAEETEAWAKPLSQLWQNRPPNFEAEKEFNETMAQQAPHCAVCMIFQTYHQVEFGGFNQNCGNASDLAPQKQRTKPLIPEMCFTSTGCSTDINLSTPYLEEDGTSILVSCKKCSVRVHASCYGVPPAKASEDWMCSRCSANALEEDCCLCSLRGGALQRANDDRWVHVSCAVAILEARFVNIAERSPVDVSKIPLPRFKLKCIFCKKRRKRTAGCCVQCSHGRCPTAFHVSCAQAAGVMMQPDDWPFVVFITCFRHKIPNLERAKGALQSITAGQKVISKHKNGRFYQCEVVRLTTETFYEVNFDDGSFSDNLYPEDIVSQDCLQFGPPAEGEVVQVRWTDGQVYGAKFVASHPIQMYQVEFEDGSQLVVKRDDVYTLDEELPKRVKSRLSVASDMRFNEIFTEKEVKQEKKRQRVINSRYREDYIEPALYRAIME
# PLK1 PBD inh = blocks phosphopeptide binding to human PLK1 polo-box domain. AID 720504. Plk1 PBD binding of FITC phosphopeptide, fluorescence polarization. Potency, µM, inactives show max response, negative = inhibition, actives largely listed as inhibitors. 360,000 tested, 2.8% active; further: series mostly up to about 57 µM; on the % scale 0 is the no-effect control and ±100 the full control effect; nearly all actives have a fitted effect of over 65% in size
# HP1b chromo inh = inhibitors of HP1-beta chromodomain binding to methylated histone tails; P83916; AlphaScreen HP1-beta / biotin-H3K9me3 peptide binding; Potency, µM (top dose mostly 114 µM), for inactives: at the top dose activity change, negative = inhibition, hits mostly inhibitors; 390,000 tested, 0.56% active; AID 540317; further: nearly all actives have a fitted effect of over 70% in size
#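 Compound inhibition of the preformed complex between 50 nM HP1-beta and 50 nM biotinylated H3K9me3 peptide was read by AlphaScreen. Buffer was PBS pH 7.4 with 0.01% Tween-20. Incubations ran 30 min at room temperature, with 10 ug/mL donor/acceptor beads.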
# Starred values were filed as active, the others as inactive; ? = inconclusive; . = no result shown; [ ] = another dose, or the depositor's remark. The call rests on the fitted dose curve; in most records, active means well fitted curve in the direction sought with a large enough effect; inconclusive means small, poorly fitted or top-dose-only effect, or another doubt; inactive means no such curve, though single readings can be large; an effect the other way counts as inactive or inconclusive. Potency means the concentration at half of the fitted maximal effect.
SMILES,BAZ2B inh,G9a block,VDR inhibitor,JMJD2A Tudor,PLK1 PBD inh,HP1b chromo inh
O=c1[nH]cnc2c1c(-c1ccccc1)cn2-c1ccc(Br)cc1,1%,5%[59 µM],-21%,-4%,-13%,2%
CCC1(C)Cc2nc3sc(C(=O)O)c(N)c3cc2CO1 (stereo unspecified),0%,3.5µM*,-1%,50µM*,-6%,24%
COc1cc(/C=N/Nc2nc(C)cc(=O)[nH]2)ccc1O,-3%,29%[0.501 µM],-2%,3%,4%,45%
O=C(COC(=O)CCNS(=O)(=O)c1ccccc1)Nc1ccc(OC(F)F)cc1,10%,-8%[12.7 µM],-10%,4%,9%,75%
O=C(Nc1ccn(-c2ccccc2)n1)c1ccc(S(=O)(=O)N2CCCCCC2)cc1,11%,-12%,-1%,-9%,0%,24%
CC(C)C[C@@H](CNCC(=O)[C@H](CC(C)C)NC(=O)c1[nH]cnc1C(=O)N[C@@H](C)CN)NC(=O)c1nc[nH]c1C(=O)N[C@@H](Cc1ccccc1)C(=O)O,.,.,-15%,-29%,-6%,35%
CCN1CCN(C(=O)c2ccccc2Nc2ccc(SC(F)F)cc2)CC1,-28%,50µM*,-12%,-24%,-11%,22%
Cn1c(-c2ccccc2)n[nH]c1=S,-3%,.,-15%,22µM*,-4%,23%
CCOc1ccccc1NC(=O)Cn1c(=O)n(CCCC(=O)NCCc2ccc(C)cc2)c(=O)c2ccccc21,-1%,-2%[59 µM],-1%,-3%,.,50%
CC(C)Cc1nn2c(=O)cc(CSCC(=O)Nc3ccccc3F)nc2s1,-1%,39%,-6%,2%,-7%,57%
COc1ccc(C)cc1-n1[nH]nnc1=S,-23%,6.3µM*,9%,25µM*,-18%,-17%
Cc1ccc(NC(=O)CN2C(=O)N/C(=C\c3cccn3-c3cccc(C(=O)O)c3)C2=O)cc1,10µM*,8.9µM*,13%,22µM*,?,71µM*
O=C(O)CN1CCN(c2ncc(C(F)(F)F)cc2Cl)CC1,-12%,50µM*,-20%,-28%,-12%,9%
CC(Oc1ccc(F)cc1)C(=O)Nc1nc(-c2ccccn2)cs1 (stereo unspecified),45µM*,?,-15%,35µM*,-11%,7%
CCc1ccc(C(=O)c2cn(CC(=O)Nc3ccc(Cl)cc3)c3cc4c(cc3c2=O)OCO4)cc1,-11%,5%[59 µM],-9%,-9%,.,25%
Cc1ccc(S(=O)(=O)Cn2nnnc2CN(Cc2ccco2)Cc2cccs2)cc1,-1%,20µM*,3%,-7%,-7%,15%
COc1ccc(Cc2nn3c(-c4ccccc4Br)nnc3s2)cc1,-14%,6%[12.7 µM],-4%,-30%,-3%,19%
Cc1ccc2nc(N(CCCN(C)C)C(=O)c3cc(-c4cccs4)nc4ccccc34)sc2c1,25µM*,40µM*,9%,14µM*,-4%,?
COCCn1nnnc1CN1CCN(c2cccc(C(F)(F)F)c2)CC1,79µM*,?,-10%,-13%[11.4 µM],?,7%
Cc1cccc(C)c1Nc1c(-c2ccsc2)nc2cccc(C)n12,-21%,?,7%,-35%,.,-10%
O=C(CN1C(=O)CSc2ccc(S(=O)(=O)N3CCCCC3)cc21)NCc1ccc(F)cc1Cl,21%,?,?,-28%,.,80%
N#C/C(=C\c1c(Oc2ccc(Br)cc2)nc2ccccn2c1=O)c1nc2ccccc2s1,-10%,2.8µM*,40µM*,-33%,.,20%
Nc1ccccc1C(=O)NCCN1CCNC1=O,0%,4%,8%,0%,4%,43%
CCOc1ccc(NC(=O)c2sc3nc4c(cc3c2N)CN(Cc2ccccc2)CC4)cc1,-8%,-41%[59 µM],-2%,-10%,.,25%
COC(=O)C1SCC2C(=O)N(Cc3ccc(Cl)cc3)CC(=O)N21 (stereo unspecified),-2%,-16%,-15%,0%[57.1 µM],-6%,51%
SMILES,BAZ2B inh,G9a block,VDR inhibitor,JMJD2A Tudor,PLK1 PBD inh,HP1b chromo inh
Cc1ccccc1-n1c(-c2ccc3ccccc3n2)n[nH]c1=S,-22%,14µM*,-13%,-14%,-8%,24%
CCc1ccccc1NC(=O)N1CC(C)Sc2ccccc21 (stereo unspecified),24%,5%[59 µM],7%,7%,.,37%
COc1ccc(S(=O)(=O)N2CCN(c3ccccc3OC)CC2)cc1OC,3%,-4%,-5%,-4%,1%,23%
CCn1c(N)c(C(=O)NCc2cccnc2)sc1=S,-33%,-5%[59 µM],-5%,-8%,-27%,-8%
Cc1ccc(-n2c(=O)c3c(cnn3C)n(CC(=O)Nc3cccc(C)c3)c2=O)cc1,-2%,-4%[59 µM],-2%,-32%,.,19%
Cc1ccc(CNC(=O)COCc2cc(-c3ccc4c(c3)OCO4)on2)cc1,-1%,-4%[59 µM],5%,-4%,.,38%
COc1cccc(C(=O)/C=C2\NCCc3cc(OC)c(OC)cc32)c1,?,50µM*,-20%,?,-6%,-20%
CCOc1ccc2oc(C(=O)Nc3ccc(N4CCOCC4)cc3)c(C)c2c1,-6%,13µM*,-2%,-5%,-11%,35%
O=C(O)COc1ccccc1/C=C1\SC(=S)N(NC(=O)c2ccccc2O)C1=O,14µM*,37%[2.33 µM],-23%,3.2µM*,-24%,-2%
Cc1cc(C)n(CCc2nc(-c3ccco3)cs2)n1,50µM*,3.5µM*,?,50µM*,16µM*,?
N#CC1=C(N)N=C(SCc2ccccc2)C(C(N)=O)C12CCCCC2 (stereo unspecified),?,47%[12.7 µM],-2%,-26%,-3%,11%
COc1ccccc1-n1cnc2cc(NCc3ccco3)ccc21,-60%,35µM*,-1%,?,-2%,-23%
COC(=O)C1CCN(S(=O)(=O)c2cc3c4c(c2)CC(=O)N4CCC3)CC1,-7%,5%[59 µM],-1%,-6%,.,14%
O=C(Nc1ccccc1)c1cc(C2CCCN(C(=O)c3cccs3)C2)on1 (stereo unspecified),.,.,.,.,-9%,.
C=CCSC1=N/C(=C\c2cc(OCC)c(OC(C)=O)c([N+](=O)[O-])c2)C(=O)S1,35µM*,13µM*,-30%,18µM*,-26%,28µM*
O=[N+]([O-])c1cccc(C2CC(c3ccccc3)=NN2c2ccccc2)c1 (stereo unspecified),?,32µM*,?,28µM*,-11%,?
CCc1ccc(-n2nc(C)c3c(C)cc(=O)n(CC(=O)Nc4ccc(OC)c(OC)c4)c32)cc1,-2%,12%[59 µM],8%,-15%,.,29%
CN(C)CCCN(C(=O)c1ccc(C(=O)c2ccccc2)cc1)c1nc2ccc(F)cc2s1,?,?,18%,-2%,7%,44%
CC1C(=NO)C(C)C(c2ccc(N(C)C)cc2)NC1c1ccc(N(C)C)cc1 (stereo unspecified),40µM*,-5%[0.0925 µM],-7%,-8%,-1%,29%
